Where “and” joins values, the source holds several entries; their conditions need not be identical. Equal values may be shown once. Where a name gives a salt, the structure may show the parent alone.
How the values were obtained:
Assay in all cases: Euclidean distance of Cell Painting phenotypic profile (signed KS, 77 features) to DMSO centroid (dimensionless distance); 5 or 10 uM (library dependent); higher = stronger phenotypic change vs DMSO (phenoactivity)
Conditions in all cases: 48 h
786-O = tested on: 786-O
Method in brief: (§1)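 Five cancer lines and a healthy fibroblast line received library compounds at 10 or 5 uM (library-dependent, 0.1% DMSO final) for 48 h. Stained cells were imaged confocally at 20X (9 fields/well). Harmony extracted 77 features, each scored as a signed Kolmogorov-Smirnov statistic against same-plate vehicle wells. Profiles were plate-position corrected, correlation-weighted and replicate-averaged at the top dose. Phenoactivity is the Euclidean distance from each profile to the median vehicle profile.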

A549 = tested on: A549
Method in brief: as §1

DU145 = tested on: DU145
Method in brief: as §1

FB = tested on: FB
Method in brief: as §1

HEPG2 = tested on: HEPG2
Method in brief: as §1

OVCAR4 = tested on: OVCAR4
Method in brief: as §1

Structure (SMILES)	Euclidean distance (786-O)	Euclidean distance (A549)	Euclidean distance (DU145)	Euclidean distance (FB)	Euclidean distance (HEPG2)	Euclidean distance (OVCAR4)
C=CC(=O)Nc1ccc2ncnc(Nc3ccc(OCc4cccc(F)c4)c(Cl)c3)c2c1	2.14	1.92	1.99	2.48	1.03	3.41
CC[C@@]1(O)C(=O)OCc2c1cc1n(c2=O)Cc2cc3c(CN(C)C)c(O)ccc3nc2-1 [Topotecan]	3.37	4.25	3.94	3.77	3.31	2.85
Nc1nc(F)nc2c1ncn2[C@@H]1O[C@H](CO)[C@@H](O)[C@@H]1O [Fludarabine]	1.67	1.6	1.17	1.81	1.21	1.63
CN(c1ncccc1CNc1nc(Nc2ccc3c(c2)CC(=O)N3)ncc1C(F)(F)F)S(C)(=O)=O	1.25 and 2.75	3.05 and 1.62	2.34 and 1.3	3.61 and 1.66	2.58 and 1.31	3.25 and 1.45
NCC[C@H](O)C(=O)N[C@@H]1C[C@H](N)[C@@H](O[C@H]2O[C@H](CN)[C@@H](O)[C@H](O)[C@H]2O)[C@H](O)[C@H]1O[C@H]1O[C@H](CO)[C@@H](O)[C@H](N)[C@H]1O [Amikacin hydrate]	1.52	1.1	0.584	1.08	1.29	1.07
Nc1ccn([C@@H]2CS[C@H](CO)O2)c(=O)n1 [Lamivudine]	0.725	0.508	0.589	1	1.07	0.623
C=C[C@@H]1C[C@]1(NC(=O)[C@@H]1C[C@@H](Oc2ncc(OC)c3ccc(Cl)cc23)CN1C(=O)[C@@H](NC(=O)OC(C)(C)C)C(C)(C)C)C(=O)NS(=O)(=O)C1CC1 [Asunaprevir]	1.27	1.49	0.966	0.784	0.47	1.08
CNC(=O)c1cc(Oc2ccc(NC(=O)Nc3ccc(Cl)c(C(F)(F)F)c3)c(F)c2)ccn1 [Regorafenib Monohydrate]	2.14	2.35	1.71	1.8	1.82	1.76
CN1CCN(CCCN2c3ccccc3Sc3ccc(Cl)cc32)CC1 [Prochlorperazine dimaleate salt]	1.84	2.24	1.63	2.19	2.85	1.67
NC(=O)c1cc[n+](CC2=C(C(=O)O)N3C(=O)[C@@H](NC(=O)[C@@H](c4ccccc4)S(=O)(=O)[O-])[C@H]3SC2)cc1 [Cefsulodin sodium]	1.11	0.966	1.58	1.06	0.633	1.15
CC(C)(C)NC(=O)[C@@H]1CN(Cc2cccnc2)CCN1C[C@@H](O)C[C@@H](Cc1ccccc1)C(=O)N[C@H]1c2ccccc2C[C@H]1O [Indinavir Sulfate]	0.896	0.551	0.801	0.953	0.739	1.27
O=C(O)c1ccc(CN2CCC(CN[C@@H]3C[C@H]3c3ccccc3)CC2)cc1	1.04	1.01	0.946	1.08	1.11	1.06
Nc1cc(C(Cl)=C(Cl)Cl)c(S(N)(=O)=O)cc1S(N)(=O)=O [Clorsulon]	1.15	0.636	0.797	0.676	0.743	1.18
CC(=O)[O-].[K+] [Potassium acetate]	1.42	0.754	1.27	0.927	0.554	1.3
N#C[C@@H]1CCCN1C(=O)CNC12CC3CC(CC(O)(C3)C1)C2 [Vildagliptin (LAF-237)]	1.09	1.02	1.43	0.918	0.836	1.21
O[C@@H]1CO[C@H]2[C@@H]1OC[C@@H]2O [Isosorbide]	1.15	0.673	1.24	1.02	0.565	1.64
Cc1cccc(-c2[nH]c(C(C)(C)C)nc2-c2ccc3nccnc3c2)n1	1.56	1.18	0.741	0.884	1.48	0.948
O=C(OCC(O)CO)c1ccccc1Nc1ccnc2cc(Cl)ccc12 (configuration not stated) [Glafenine HCl]	1.07	0.79	0.824	1.52	0.968	1.04
Cc1cccc(C)c1NC(=O)c1cc(S(N)(=O)=O)c(Cl)cc1O [Xipamide]	1.51	0.665	0.648	1.08	0.576	1.08
Cn1c([N+](=O)[O-])cnc1COC(N)=O [Ronidazole]	1.13	0.834	0.687	1.01	0.646	1.59
Cc1nc2c([nH]1)-c1ccccc1N(C(=O)c1ccc(NC(=O)c3ccccc3-c3ccccc3)cc1)CC2 [Conivaptan HCl]	1.3	1.1	1.42	1.28	1.72	1.57
Cc1cccc(Nc2ccccc2C(=O)O)c1C [Mefenamic Acid]	0.733	0.521	0.8	1.14	0.673	0.64
NCCCC[C@@H]1NC(=O)[C@@H](Cc2ccccc2)NC(=O)[C@H](CC(=O)O)NC(=O)CNC(=O)[C@H](CCCN=C(N)N)NC1=O [Cyclo (-RGDfK)]	2.63	1	2.08	0.709	3.57	2.1
COc1c(O[C@@H]2O[C@H](CO)[C@@H](O)[C@H](O)[C@H]2O)cc2c(c1OC)-c1ccc(SC)c(=O)cc1[C@@H](NC(C)=O)CC2 [Thiocolchicoside]	0.819	0.537	0.944	1.41	0.502	1.21

Structure (SMILES)	Euclidean distance (786-O)	Euclidean distance (A549)	Euclidean distance (DU145)	Euclidean distance (FB)	Euclidean distance (HEPG2)	Euclidean distance (OVCAR4)
Cc1nc(Nc2ncc(C(=O)Nc3c(C)cccc3Cl)s2)cc(N2CCN(CCO)CC2)n1 [Dasatinib]	3.15	3.53	4.42	3.41	2.2	3.92
O=c1c(-n2ccnn2)c[nH]n1-c1cc(N2CCOCC2)ncn1 [Molidustat (BAY 85-3934)]	1.15	0.806	1.01	1.09	0.627	1.19
O=c1ccc2cc(O)c(O)cc2o1 [Esculetin]	1.31	0.797	1.69	0.959	1.2	0.988
O=C(O)Cc1ccccc1Nc1c(Cl)cccc1Cl [Diclofenac Diethylamine]	0.84	0.842	0.728	0.689	0.397	0.97
C[C@@H](O[C@H]1OCCN(Cc2n[nH]c(=O)[nH]2)[C@H]1c1ccc(F)cc1)c1cc(C(F)(F)F)cc(C(F)(F)F)c1 [Aprepitant]	1.15	1.83	0.905	1.05	1.43	1.3
CCc1c2c(nc3ccc(O)cc13)-c1cc3c(c(=O)n1C2)COC(=O)[C@]3(O)CC	4.4	4.38	3.48	4.61	3.55	3.46
O=C1NC(=O)/C(=C/c2ccc3nccc(-c4ccncc4)c3c2)S1	1.74	2.75	2	1.86	0.698	2.91
OC[C@H]1O[C@@H](Oc2ccc(O)cc2)[C@H](O)[C@@H](O)[C@@H]1O [Arbutin]	1.12	0.916	2.06	0.914	0.919	1.73
O=C1C[C@@H](c2ccc(O[C@@H]3O[C@H](CO)[C@@H](O)[C@H](O)[C@H]3O)cc2)Oc2cc(O)ccc21 [Liquiritin]	1.07	0.817	0.781	1.59	0.642	1.16
CCC(=O)N1CCN(c2ccc(-n3c(=O)ccc4cnc5ccc(-c6cnc7ccccc7c6)cc5c43)cc2C(F)(F)F)CC1 [Torin 1]	2.66	3.46	2.74	4.26	2.78	3.47
C[C@](N)(Cc1ccc(O)c(O)c1)C(=O)O [Methyldopa]	1.49	0.734	1.09	0.909	0.55	0.729
CC(N)C12CC3CC(CC(C3)C1)C2 (configuration not stated) [Rimantadine Hydrochloride]	1.07	0.924	0.781	1.07	0.658	1.17
Cc1ccc(Cl)cc1N(CC(=O)Nc1c(F)cccc1F)S(C)(=O)=O	0.896	1.9	0.886	0.614	0.565	0.763
Cc1nc(C#Cc2ccnc(Cl)c2)c(C)n1-c1ccc(OC(F)(F)F)cc1	0.836	0.736	0.706	0.731	0.904	1.2
COc1cc(F)c(C(C)C)cc1-c1ccc(C(F)(F)F)cc1CN1C(=O)O[C@H](c2cc(C(F)(F)F)cc(C(F)(F)F)c2)[C@@H]1C [Anacetrapib (MK-0859)]	0.703	0.903	1.12	0.869	1.84	0.709
C=CC(=O)Nc1cccc(Nc2nc(Nc3ccc(Oc4ccnc(C(=O)NC)c4)cc3)ncc2F)c1	1.82	1.47	1.48	2.2	2.3	1.63
COc1cc2c(cc1OC)[C@@H](Cc1cc(OC)c(OC)c(OC)c1)[N+](C)(CCCOC(=O)CC/C=C/CCC(=O)OCCC[N+]1(C)CCc3cc(OC)c(OC)cc3[C@H]1Cc1cc(OC)c(OC)c(OC)c1)CC2 (some centres not stated) [Mivacurium chloride]	0.861	1	0.929	1.3	0.442	1.25
COc1ccc(CNC(=O)Nc2ncc([N+](=O)[O-])s2)cc1	0.769	1.95	0.841	0.936	1.02	0.694
CCOC(=O)c1ccc(O)cc1 [Ethylparaben]	0.729	0.362	0.901	0.865	0.385	1.31
COc1cc(CNC(=O)CCCCC=CC(C)C)ccc1O [Capsaicin(Vanilloid)]	1.06	1.47	1.35	0.876	0.778	1.44
O=C(O)CC1CC(c2ccccc2)=NO1 (configuration not stated)	0.76	1.81	1.27	1.31	0.596	0.844
O=C(O)Cc1cccc(OCCCN(Cc2cccc(C(F)(F)F)c2Cl)CC(c2ccccc2)c2ccccc2)c1	1.18	0.78	0.825	1.32	0.721	0.79
CCN1CCN(c2ccc(Nc3cc(N(C)C(=O)Nc4c(Cl)c(OC)cc(OC)c4Cl)ncn3)cc2)CC1 [BGJ398 (NVP-BGJ398|Infigratinib)]	3.87	4	2.87	3.62	2.39	4.1
